Cy5 interf NS3h: enhances or quenches Cy5 fluorescence in NS3h assay; 16,000 tested, 6% active; fluorescence interference ratio at 100 µM; Cy5-dT15 DNA with NS3h, fluorescence interference; actives lie on both sides; signal over control mean, under 1 quenches; AID 720488;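 active = compound fluorescence over control fluorescence at most 0.8, a quencher, or at least a set upper limit, an enhancer; inactive = ratio between 0.8 and the set upper limit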
NS3h inh CB: hepatitis C NS3 helicase inhibition, primary screen | NS3h Cy5-dT15 DNA binding, fluorescence polarization | inhibition, % at 100 µM | 16,000 tested, 1.6% active | AID 687043;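 active = inhibition above the average over every tested compound plus 3 SD, cut at about 40% in these data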
Of the large screens only hits and unclear results are named; the others gave an inactive call. In the library only some 7.6% were active in any assay of this set; here they are far more common.

O=C(Nc1ccc(F)cc1)/C(=C\c1cccs1)NC(=O)c1ccccc1	none
CCOc1cc(OCC)cc(C(=O)Nc2ccc(F)cc2)c1	none
CC(=O)Nc1ccc(Oc2ccccc2)cc1	none
COc1ccc(/C=C2\C(=O)NC(=O)N(c3cc(C)cc(C)c3)C2=O)cc1	none
O=C(Nc1cc(-c2nc3ccccc3s2)ccc1Cl)c1cc(I)ccc1Cl	none
COc1ccc(C(=O)NC(Nc2ccc(Cl)cc2)C(Cl)(Cl)Cl)cc1OC (configuration not stated)	none
Oc1ccc(Br)cc1CN1CCN(Cc2cccc3ccccc23)CC1	none
CCN1C(=O)/C(=C\c2cccc(C(F)(F)F)c2)SC1=S	Cy5 interf NS3h 0.71
Cc1ccc(OCCOc2ccc(Br)cc2/C=C2/SC(=S)N(C)C2=O)cc1	none
Cc1ccc(NCCC(=O)c2cccc([N+](=O)[O-])c2)cc1Cl	none
COc1c(Cl)cc(C(=O)Nc2c(C)cccc2C)cc1Cl	none
CCc1ccccc1NC(=O)CN(c1ccc(C)cc1)S(=O)(=O)c1ccc(SC)cc1	none
Cc1ccc2oc(-c3cccc(N)c3C)nc2c1	Cy5 interf NS3h 0.56
O=C(c1ccc(Cl)c(Cl)c1)N1CCN(c2ccc([N+](=O)[O-])c(N3CCOCC3)c2)CC1	Cy5 interf NS3h 0.65
CC(=O)Nc1ccc(NC(=O)CN2C(=O)c3ccccc3C2=O)cc1	none
O=C(Nc1ccc(NC(=O)c2ccc(Cl)cc2Cl)cc1)c1ccc(Cl)c(Cl)c1	none
COc1cc(C(=O)Oc2ccc3c(C)cc(=O)oc3c2C(C)=O)cc(OC)c1OC	none
CC1CC(Nc2ccccc2)c2ccccc2N1C(=O)c1ccc(Cl)cc1Cl (configuration not stated)	Cy5 interf NS3h 0.62
O=C1NC(=S)S/C1=C/c1ccc(OCc2cccc(C(=O)O)c2)cc1	NS3h inh CB 46
CCOc1ccc(NC2(c3ccccc3)C(=O)c3ccccc3C2=O)cc1	none
CC(=O)Nc1cccc(-c2nc3ccccc3s2)c1	none
CCOc1ccc(NC(=O)c2ccccc2NC(=O)c2ccc(C)cc2)cc1	none
COc1cc(/C=C2\NC(=S)NC2=O)ccc1OC(=O)C12CC3CC(CC(C3)C1)C2	Cy5 interf NS3h 0.68
O=C1NC(=O)C(=Cc2ccccc2OCc2ccc(F)cc2)C(=O)N1	none
CCN(CC)c1ccc(NC(=O)CCN2C(=O)c3ccccc3C2=O)cc1	Cy5 interf NS3h 0.6
CCOC(=O)c1ccc(NC(=O)CN(c2cccc(Br)c2)S(=O)(=O)c2ccccc2)cc1	none
O=C(Nc1ccccc1)c1cccc(C(=O)Nc2ccccc2)c1	none
CCc1ccc(S(=O)(=O)Nc2cc(Br)c(O)c3ccccc23)cc1	none
COC(=O)c1ccc(/C=C2\SC(=Nc3ccc(Br)cc3)NC2=O)cc1	none
Cc1cccc(NC(=O)C(=O)NCc2ccccc2Cl)c1C	Cy5 interf NS3h 0.776
COc1ccc2oc(C(Cl)(Cl)Cl)cc(=O)c2c1	none
Nc1nnc(SCc2ccc([N+](=O)[O-])cc2)s1	Cy5 interf NS3h 0.72
COc1cc(C2C(C(=O)OCCOc3ccccc3)=C(C)NC3=C2C(=O)CC(C)(C)C3)cc(OC)c1O (configuration not stated)	none
CN(C)c1ccc(NC(=O)c2ccc(I)cc2)cc1	none
C=CS(=O)(=O)c1ccc(C(C)(C)C)cc1	none
Cc1nc2ccc(Br)cc2c(Cl)c1CCC(=O)O	none
O=C(CSc1ncn(-c2ccccc2)n1)c1ccc(Br)cc1	none
O=c1oc(-c2ccccc2)nc2sc3c(c12)CCCC3	Cy5 interf NS3h 0.685
Cc1cc(/C=C2\C(=O)NC(=O)N(c3ccccc3)C2=O)c(C)n1-c1cccc([N+](=O)[O-])c1	none
COc1ccccc1-n1cnc2cc(Nc3nnc(C)c4ccccc34)ccc21	none
Cc1ccc(-c2cc(C(F)(F)F)n3ncc(C(=O)N4CCN(c5ccc(F)cc5)CC4)c3n2)cc1	Cy5 interf NS3h 0.61
COc1ccc(CN2C(=O)NC(=O)/C(=C\C=C\c3ccco3)C2=O)cc1	none
CC(=O)NC(CCC(=O)OCc1ccccc1)C(=O)Nc1ccc(C)cc1 (configuration not stated)	none
CCOc1ccc(NC(=S)NC(=O)c2ccc(OC)cc2)c([N+](=O)[O-])c1	none
O=C(/C=C\Nc1ccccc1[N+](=O)[O-])c1ccc2c(c1)OCO2	Cy5 interf NS3h 0.64, NS3h inh CB 48
CCC(C)NS(=O)(=O)c1ccc([N+](=O)[O-])cc1 (configuration not stated)	none
COC(=O)C12CC3CC(CC(C(=O)OC)(C1)C31SCCS1)C21SCCS1	none
COc1ccc(C=C2NC(=S)N(c3ccccc3)C2=O)c(OC)c1	none
COc1ccc(C(=O)Nc2ccc(C)cc2C)cc1OC	none
Cc1ccc(N(CC(=O)O)S(=O)(=O)c2ccccc2)cc1Cl	none
CC1=C(C(=O)OC(C)C)C(c2ccccc2)N2C(=O)CCSC2=N1 (configuration not stated)	none
CCOc1cc(C=C2C(=O)NC(=O)NC2=O)ccc1OCc1ccc(Cl)cc1	Cy5 interf NS3h 0.402
O=C(c1cccnc1)N1CCC(Cc2ccccc2)CC1	none
O=C(Nc1ccc(F)c([N+](=O)[O-])c1)C(c1ccccc1)c1ccccc1	none
O=C(NCc1ccccc1)c1ccccc1Cl	Cy5 interf NS3h 0.79
Cc1oc2c(CN3CCN(C)CC3)c(O)ccc2c(=O)c1-c1nc2ccccc2s1	none
CC(C)n1c(=S)[nH]c2c1c(=O)n(C)c(=O)n2C	none
CC(=O)CC(=O)Nc1ccc(Cl)c(C(F)(F)F)c1	Cy5 interf NS3h 0.68
Cc1ccc(S(=O)(=O)N2CCN(S(=O)(=O)c3ccc(C)cc3)C2c2ccc(N(C)C)cc2)cc1	none
O=C(C[n+]1ccc(C(=O)NCc2ccccc2)cc1)c1ccc(-c2ccccc2)cc1	Cy5 interf NS3h 0.76
COc1ccc(NC2=CC(=O)CC(c3ccco3)C2)cc1OC (configuration not stated)	none
Cc1ccc(S(=O)(=O)N2CCC(=O)C(C)C2)cc1 (configuration not stated)	Cy5 interf NS3h 0.74
Cc1ccc(-c2nnc(Nc3ccc4c(c3)nc(C)n4C)c3ccccc23)cc1	Cy5 interf NS3h 0.708
COc1c(Cl)cc(C(=O)Nc2ccc(O)c(-c3nc4cc(C)ccc4o3)c2)cc1Cl	none
O=C1NC(=O)N(c2ccc(Cl)cc2)C(=O)/C1=C\c1cccc(O)c1	none
COc1cc(/C=N\n2nnnc2N)ccc1OCc1c(C)no[n+]1[O-]	none
O=C(CC(Nc1ccc(Br)cc1)c1ccc(F)cc1)c1ccccc1 (configuration not stated)	none
O=C(Nc1ccc2nn(-c3ccccc3)nc2c1)C(Cl)(Cl)Cl	Cy5 interf NS3h 0.69
CCCS(=O)(=O)c1c(S(=O)(=O)CCC)c2c(N)cccn2c1C(=O)c1ccc(OC)cc1	Cy5 interf NS3h 0.66
O=C(CSc1nc2ccc([N+](=O)[O-])cc2[nH]1)c1ccc2ccccc2c1	none
C=CCc1c(C)nc2cc(-c3cccc(F)c3)[nH]n2c1=O	Cy5 interf NS3h 1.2
Cc1ccc(C(=O)Nc2nc3ccccc3n2Cc2ccc(Cl)cc2)cc1	none
CC(=O)Nc1cccc(/C(C)=N\N=C2/NC(=O)C(CC(=O)Nc3ccc(C(=O)O)cc3)S2)c1 (configuration not stated)	none
CCOc1ccc(/C=C2\C(=O)NC(=O)N(c3cccc(Br)c3)C2=O)cc1Cl	Cy5 interf NS3h 1.2
CCc1ccccc1N1C(=O)/C(=C/c2cc(C)n(-c3cccnc3)c2C)C(=O)NC1=S	Cy5 interf NS3h 1.2
COc1ccc(-n2nc3cc(C)c(NC(=O)c4ccco4)cc3n2)cc1	none
CC1=C(C(=O)Nc2ccccc2)C(c2ccncc2)C(C#N)=C(SCC(N)=O)N1 (configuration not stated)	none
O=C1CCCC2=C1C(c1ccc3c(c1)OCO3)Nc1ccc3ccccc3c12 (configuration not stated)	Cy5 interf NS3h 0.72
CCOc1cccc(-c2nc3cc(C)ccc3o2)c1	none
O=C(O)CCC(C(=O)O)N1C(=O)/C(=C\C(Cl)=C/c2ccc([N+](=O)[O-])cc2)SC1=S (configuration not stated)	Cy5 interf NS3h 0.63
